# Data taken from PubChem BioAssay (NCI).
# Compounds without any hit were thinned out: in the full panel of roughly 83,000, 20% have a hit.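 96-well plates, one dose, 48 hours. Percent growth reported; active if below 10.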 Values without a mark were called inactive. Calls of active or inactive are those of the source.
# Key:
# Assay in all cases: NCI-60 one-dose screen, 48 h (100 = growth as untreated, 0 = no growth, -100 = all killed)
# Conditions in all cases: 10 µM unless noted
# [1] = system: SK-MEL-2 melanoma
# [2] = system: EKVX NSCLC
# [3] = system: UO-31 renal
# [4] = system: TK-10 renal
# [5] = system: ACHN renal
# [6] = system: CAKI-1 renal
# [7] = system: A498 renal
# [8] = system: CCRF-CEM leukemia
# [9] = system: MOLT-4 leukemia
# [10] = system: SR leukemia
# [11] = system: RPMI-8226 leukemia
# [12] = system: OVCAR-8 ovarian
# [13] = system: OVCAR-5 ovarian
# [14] = system: OVCAR-4 ovarian
# [15] = system: SK-OV-3 ovarian
# [16] = system: IGROV1 ovarian
# [17] = system: OVCAR-3 ovarian
# [18] = system: HS 578T breast
# [19] = system: NCI/ADR-RES ovarian
# [20] = system: SN12C renal
Compound,growth [1],growth [2],growth [3],growth [4],growth [5],growth [6],growth [7],growth [8],growth [9],growth [10],growth [11],growth [12],growth [13],growth [14],growth [15],growth [16],growth [17],growth [18],growth [19],growth [20]
CN(C)c1ccnc(CNCCSC2(c3ccccc3)c3ccccc3C=Cc3ccccc32)c1,-46.6% (active),-24.3% (active),13.5%,0.124% (active),12.8%,3.63% (active),-38.8% (active),-2.57% (active),7.41% (active),-52.6% (active),-48% (active),-45.1% (active),1.39% (active),16.8%,6.47% (active),11.1%,-58.6% (active),-34% (active),-61.6% (active),–
Cc1cccc(NC(=O)[C@]23CCC(C)(C)CC2C2=CCC4[C@@]5(C)C[C@@H](O)[C@H](O)[C@@](C)(CO)C5CC[C@@]4(C)[C@]2(C)CC3)c1 (some centres undefined),32.2%,11.5%,14.3%,52.9%,1.52% (active),22.8%,-11.3% (active),15.8%,5.2% (active),-26% (active),2.61% (active),39.3%,-28.9% (active),23.5%,36.9%,35.6%,41.3%,31%,7.61% (active),–
COc1ccc(C(=O)Nc2n[nH]c(Nc3ccccc3)c2C#N)cc1,110%,90.1%,90.7%,99.9%,99.3%,–,108%,114%,–,–,133%,111%,97.6%,118%,119%,105%,111%,114%,109%,110%
CC1(C)CC[C@]2(C(=O)Nc3ccc(Br)cc3)CC[C@]3(C)C(=CCC4[C@@]5(C)C[C@@H](O)[C@H](O)[C@@](C)(CO)C5CC[C@]43C)C2C1 (some centres undefined),-19.8% (active),15.5%,21.1%,22.5%,17.7%,20.6%,-45.2% (active),-19.8% (active),-10.5% (active),-9.66% (active),-33.5% (active),25.6%,-21.8% (active),5.44% (active),4.34% (active),38.2%,-4.06% (active),-0.476% (active),14.7%,–
CCCSc1nc(NCCc2c[nH]c3ccccc23)c(C#N)c(-c2ccccc2)n1,75%,35.7%,64.5%,107%,78.2%,57.1%,82.5%,40.4%,44.7%,8.87% (active),44.5%,82.1%,91.8%,82.1%,91%,100%,100%,66.8%,69%,–
COc1ccc(N2N=C(c3ccc4c(c3)OCO4)CC2c2cccc(NC(=O)CCNS(=O)(=O)c3ccc(Cl)cc3)c2)cc1 (centres undefined),44.5%,13.1%,35.3%,51.9%,24.9%,30.4%,-4.53% (active),18.7%,10.3%,3.71% (active),23.2%,49.1%,68.4%,51.6%,46.1%,61.1%,61.8%,13.4%,71.3%,–
Cc1ccc(-c2nc(C#N)c(S(=O)(=O)N3CCN(S(=O)(=O)c4ccc(Cl)cc4)CC3)o2)cc1,95.7%,99%,97.3%,117%,43.8%,–,107%,13.1%,–,47.3%,97%,82.2%,105%,86.8%,87.2%,95.8%,114%,65.2%,91%,93.4%
Cn1cc(-c2cc3nc(-c4cn(C)c5ncccc45)cc(N)n3n2)c2cc(Cl)ccc21,-80% (active),-38.5% (active),-87.5% (active),-83.2% (active),-94.4% (active),–,-75.9% (active),-14.4% (active),-45.7% (active),-54.7% (active),-13.9% (active),-41.4% (active),0.37% (active),–,-67.7% (active),-82.7% (active),-75% (active),-29.7% (active),-43.6% (active),-93.8% (active)
COc1cc2oc(-c3cccc(C(=O)Nc4ccc(Cl)cc4)c3)cc(=O)c2c(OCCNC(=O)[C@H](CCC(=O)OC(C)(C)C)NC(=O)OC(C)(C)C)c1OC,106%,90.7%,74.4%,109%,93.7%,–,113%,95.3%,71.6%,72.9%,78.1%,100%,–,93%,102%,89.9%,110%,92.6%,91.5%,91.9%
COc1ccccc1C(=O)NN1C(=O)/C(=C/C2=Cc3ccccc3OC2)SC1=S,109%,105%,74%,124%,103%,–,134%,93.7%,100%,92.1%,88.6%,–,109%,102%,94.5%,107%,107%,111%,107%,104%
Brc1ccc(N/N=C/c2c[nH]c3ccc(Br)cc23)nc1,-57% (active),-11.8% (active),-18.7% (active),-16.8% (active),-22.8% (active),–,-21.3% (active),-37.7% (active),-35% (active),-26.2% (active),-17.2% (active),3.48% (active),–,19.6%,-12.7% (active),-25.6% (active),-2.41% (active),-17.2% (active),-24.5% (active),-22.6% (active)
COc1cc2c(c(OC)c1OC)C(=O)CC(c1cccc(NC(=O)c3cc(NC(=O)[C@H](CO)NC(=O)OC(C)(C)C)ccc3Cl)c1)O2 (some centres undefined),11.7%,62.2%,48.8%,78.9%,46.1%,–,91.5%,21.8%,–,19.4%,17.9%,21.9%,86.8%,47.9%,81.7%,36.8%,27.4%,28.7%,76.4%,27.1%
COc1ccc(-c2nc3ccc(C(=O)NN4C(=O)c5ccc([N+](=O)[O-])cc5C4=O)cc3[nH]2)cc1,101%,90.7%,88.6%,101%,98.4%,92.6%,103%,83.3%,98.7%,89.1%,80.9%,97.5%,88.6%,101%,94.8%,101%,115%,104%,102%,–
COc1ccc2c(c1)C(=N/N=C(\C)c1ccc(OC)c(S(N)(=O)=O)c1)C(=O)N2,92.6%,90.3%,95.1%,102%,101%,79.5%,99.5%,74%,94.5%,83.2%,83%,92.7%,99.8%,96.6%,97.6%,107%,106%,70.3%,100%,–
CCN(CC)c1ccnc(CNCCSC(c2ccccc2)(c2ccccc2)c2ccc(C)cc2)c1,-92% (active),-84.9% (active),-20.8% (active),-85.7% (active),-53% (active),–,-96.8% (active),-40.9% (active),-30.9% (active),–,-42% (active),-90.3% (active),-70.6% (active),-21% (active),-87.4% (active),-30.9% (active),-88.4% (active),-49.3% (active),-84.3% (active),–
CCCCCCCCc1ccc(C(=O)Nc2cccc(P(=O)(O)O)c2)cc1,106%,103%,97.5%,105%,110%,93.6%,105%,79.6%,98.6%,87.7%,96.4%,99.7%,116%,111%,112%,108%,106%,102%,101%,–
